This note sets out measurements from ChEMBL document CHEMBL3988442, “University of Dundee, Small-Polar-MMV Screening Library” (2021).

Parameters in all cases: scale not given: direction of the effect not stated beside the values
Assay [1] has as its target Protein translocase subunit SecA (Escherichia coli (strain K12)) (UniProt P10408). The assay is described as follows: Assay to Identify E. coli SecA ATPase Inhibitors. It counts as functional. Conditions: 30 µM.
In assay [2] the target is T1, Ubiquitin-activating enzyme e1, putative (Leishmania donovani (strain BPK282A1)) (UniProt E9BSI1).
T1 sequence (whole entry): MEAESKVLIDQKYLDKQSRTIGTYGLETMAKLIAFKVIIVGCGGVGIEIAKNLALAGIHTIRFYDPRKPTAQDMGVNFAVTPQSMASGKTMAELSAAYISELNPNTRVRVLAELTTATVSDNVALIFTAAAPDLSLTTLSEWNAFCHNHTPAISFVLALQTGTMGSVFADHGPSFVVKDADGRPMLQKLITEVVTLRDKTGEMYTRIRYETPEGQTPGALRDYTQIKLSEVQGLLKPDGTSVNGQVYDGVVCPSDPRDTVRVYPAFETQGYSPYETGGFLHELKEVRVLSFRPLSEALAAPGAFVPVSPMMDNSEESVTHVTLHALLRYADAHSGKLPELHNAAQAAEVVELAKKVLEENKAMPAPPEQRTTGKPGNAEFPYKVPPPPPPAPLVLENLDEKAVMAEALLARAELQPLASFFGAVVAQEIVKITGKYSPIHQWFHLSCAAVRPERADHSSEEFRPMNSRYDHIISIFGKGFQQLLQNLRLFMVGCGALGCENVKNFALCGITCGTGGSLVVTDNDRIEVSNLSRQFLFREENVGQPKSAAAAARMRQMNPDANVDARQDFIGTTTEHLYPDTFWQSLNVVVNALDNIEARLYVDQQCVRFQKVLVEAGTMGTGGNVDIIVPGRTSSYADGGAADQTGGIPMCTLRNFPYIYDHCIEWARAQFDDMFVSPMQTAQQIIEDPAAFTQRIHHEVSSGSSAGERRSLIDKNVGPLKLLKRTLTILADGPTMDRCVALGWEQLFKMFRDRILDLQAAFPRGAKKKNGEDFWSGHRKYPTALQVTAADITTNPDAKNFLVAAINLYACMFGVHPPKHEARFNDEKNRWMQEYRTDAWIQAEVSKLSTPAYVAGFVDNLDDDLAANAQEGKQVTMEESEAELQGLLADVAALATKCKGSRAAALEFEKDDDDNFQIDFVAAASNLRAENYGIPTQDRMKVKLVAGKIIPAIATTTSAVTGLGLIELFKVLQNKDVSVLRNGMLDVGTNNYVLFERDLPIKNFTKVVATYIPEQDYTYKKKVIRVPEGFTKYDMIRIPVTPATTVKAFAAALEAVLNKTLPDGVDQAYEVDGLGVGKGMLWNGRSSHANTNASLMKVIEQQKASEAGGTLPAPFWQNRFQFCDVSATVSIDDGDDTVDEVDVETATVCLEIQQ
Put plainly: Leishmania donovani Ubiquitin Activating Enzyme (LdE1). Conditions: 30 µM. The format is functional.

In assay [3] the target is AMP-activated protein kinase, AMPK (Homo sapiens) (UniProt P54646+O43741+P54619+Q9UGJ0+Q9Y478+Q13131+Q9UGI9). The assay is described as follows: AMP-dependent Kinase enzyme assay. An in vitro enzyme assay that detects ADP turnover that is directly proportional to AMPK activity. This uses naive AMPK that is activated during the assay with MK-8722. The following applies: 30 µM. It counts as functional.

Assay [4] addresses Sialic acid-binding Ig-like lectin 9 (Homo sapiens) (UniProt Q9Y336). Put plainly: Hs-Siglec9 ALPHAscreen SOP 20170721. Conditions: 10 µM. For orientation: Alpha assays give light when donor and acceptor beads are brought close together.
The next assay has as its system Trypanosoma cruzi. The assay is described as follows: Trypanosoma cruzi phosphomannomutase and mannose-1-phosphate guanylyltransferase assay. The format is functional. Conditions: 10 µM.
For assay [5], the target named is T2, Arginase-2, mitochondrial (Homo sapiens) (UniProt P78540).
T2 sequence (whole entry): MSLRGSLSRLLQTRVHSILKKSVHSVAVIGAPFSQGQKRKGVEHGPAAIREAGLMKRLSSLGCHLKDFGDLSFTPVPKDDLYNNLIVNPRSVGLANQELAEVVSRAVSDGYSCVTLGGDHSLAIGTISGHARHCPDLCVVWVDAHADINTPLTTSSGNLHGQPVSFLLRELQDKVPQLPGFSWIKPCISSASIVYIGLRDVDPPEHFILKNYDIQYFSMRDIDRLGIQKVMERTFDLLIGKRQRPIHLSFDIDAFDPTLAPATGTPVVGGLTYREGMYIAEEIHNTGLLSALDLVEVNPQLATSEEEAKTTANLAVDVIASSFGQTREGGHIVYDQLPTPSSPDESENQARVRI
The assay is described as follows: in vitro enzyme assay to detect the production of urea directly proportional to the activity of Arginase II. Note: in the data most compounds retested in dose-response had high values. The format is functional. The following applies: 33.3 µM.

Assay [6] deals with T3, Proteasome subunit beta (Trypanosoma cruzi) (UniProt O96673).
T3 sequence (whole entry): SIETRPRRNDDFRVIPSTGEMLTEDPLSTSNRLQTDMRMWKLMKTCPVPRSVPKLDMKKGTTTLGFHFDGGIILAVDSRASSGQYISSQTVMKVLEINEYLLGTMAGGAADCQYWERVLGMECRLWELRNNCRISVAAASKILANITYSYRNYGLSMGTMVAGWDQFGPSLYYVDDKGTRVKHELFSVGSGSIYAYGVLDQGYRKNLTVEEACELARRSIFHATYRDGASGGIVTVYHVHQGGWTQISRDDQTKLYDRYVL
Put plainly: Trypanosoma cruzi proteasome chymotrypsin-like activity (TcProtChymo) assay. Note: in the data most compounds retested in dose-response had high values. The following applies: 9.37 µM. It counts as functional.

The next assay is filed under the species Homo sapiens. The assay is described as follows: To identify inhibition of the IFN signalling (Jak-Stat) pathway via expression of an eGFP reporter gene under the control of an IFN-stimulated response element (ISRE) containing MxA promoter. The format is functional. The following applies: 30 µM. In general terms: In a reporter assay the amount or activity of a reporter protein is the signal.

Assay [7] concerns the target T4, Tyrosyl-tRNA synthetase, putative (Trypanosoma cruzi (strain CL Brener)) (UniProt Q4DSP6).
T4 sequence (whole entry): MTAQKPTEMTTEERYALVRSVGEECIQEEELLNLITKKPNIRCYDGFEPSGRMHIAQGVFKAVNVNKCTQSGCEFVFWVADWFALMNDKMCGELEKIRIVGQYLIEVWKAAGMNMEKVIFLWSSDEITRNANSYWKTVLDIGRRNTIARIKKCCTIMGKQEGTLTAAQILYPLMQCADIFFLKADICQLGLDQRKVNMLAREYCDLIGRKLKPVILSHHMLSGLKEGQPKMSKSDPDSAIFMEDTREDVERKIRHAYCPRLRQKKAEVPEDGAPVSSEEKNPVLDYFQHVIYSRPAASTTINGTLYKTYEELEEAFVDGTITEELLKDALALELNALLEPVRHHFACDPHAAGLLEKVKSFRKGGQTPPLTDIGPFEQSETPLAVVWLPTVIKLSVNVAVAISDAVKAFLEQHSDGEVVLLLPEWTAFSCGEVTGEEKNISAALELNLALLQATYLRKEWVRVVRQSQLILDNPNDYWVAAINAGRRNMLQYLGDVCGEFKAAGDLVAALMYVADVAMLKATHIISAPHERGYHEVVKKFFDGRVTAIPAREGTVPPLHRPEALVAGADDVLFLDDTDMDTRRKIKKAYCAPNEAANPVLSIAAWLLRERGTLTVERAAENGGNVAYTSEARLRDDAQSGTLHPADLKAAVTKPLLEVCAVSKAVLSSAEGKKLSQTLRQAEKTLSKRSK
Put plainly: Trypanosoma cruzi tyrosyl tRNA synthetase (TcYRS) _High Tyrosine SOP. Note: in the data most compounds retested in dose-response had high values. It counts as functional. The following applies: 30 µM.

Assay [8] concerns the target T4, Tyrosyl-tRNA synthetase, putative (Trypanosoma cruzi (strain CL Brener)). The assay is described as follows: Trypanosoma cruzi tyrosyl tRNA synthetase (TcYRS) SOP. It counts as functional. The following applies: 30 µM.
The target in assay [9] is Chromo domain-containing protein 1 (Saccharomyces cerevisiae (strain ATCC 204508 / S288c) (Baker's yeast)) (UniProt P32657). Put plainly: ScCHD-1 Enzyme Inhibition Assay. Note: in the data most compounds retested in dose-response had high values. The format is functional. Conditions: 30 µM.

For some assays here: Measured potencies and affinities stand elsewhere.

Chain of Protein translocase subunit SecA (Escherichia coli (strain K12)) (P10408 whole entry): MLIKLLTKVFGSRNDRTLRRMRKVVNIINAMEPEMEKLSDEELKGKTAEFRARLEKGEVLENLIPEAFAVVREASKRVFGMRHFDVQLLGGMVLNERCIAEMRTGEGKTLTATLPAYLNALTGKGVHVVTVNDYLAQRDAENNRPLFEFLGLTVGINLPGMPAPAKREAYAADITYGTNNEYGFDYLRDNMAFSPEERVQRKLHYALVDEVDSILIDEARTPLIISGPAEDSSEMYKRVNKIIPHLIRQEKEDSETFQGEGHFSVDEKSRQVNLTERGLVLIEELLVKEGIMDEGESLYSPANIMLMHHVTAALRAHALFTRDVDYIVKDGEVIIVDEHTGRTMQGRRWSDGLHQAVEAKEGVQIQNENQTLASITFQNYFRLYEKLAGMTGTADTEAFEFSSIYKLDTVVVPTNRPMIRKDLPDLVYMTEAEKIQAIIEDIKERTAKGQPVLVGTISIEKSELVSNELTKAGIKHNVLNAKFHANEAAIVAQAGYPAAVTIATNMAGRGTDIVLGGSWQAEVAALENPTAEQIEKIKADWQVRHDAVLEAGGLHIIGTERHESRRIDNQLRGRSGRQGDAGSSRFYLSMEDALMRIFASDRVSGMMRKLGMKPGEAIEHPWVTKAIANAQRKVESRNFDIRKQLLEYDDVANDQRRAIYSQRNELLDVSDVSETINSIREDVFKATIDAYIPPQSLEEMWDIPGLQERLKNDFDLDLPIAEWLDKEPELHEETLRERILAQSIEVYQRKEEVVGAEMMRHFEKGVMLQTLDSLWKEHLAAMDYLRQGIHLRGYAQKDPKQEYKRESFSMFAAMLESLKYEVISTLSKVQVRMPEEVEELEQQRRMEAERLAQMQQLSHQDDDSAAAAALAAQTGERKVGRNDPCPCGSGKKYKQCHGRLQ
Chain of Chromo domain-containing protein 1 (Saccharomyces cerevisiae (strain ATCC 204508 / S288c) (Baker's yeast)) (P32657 whole entry, the tested form may be a part): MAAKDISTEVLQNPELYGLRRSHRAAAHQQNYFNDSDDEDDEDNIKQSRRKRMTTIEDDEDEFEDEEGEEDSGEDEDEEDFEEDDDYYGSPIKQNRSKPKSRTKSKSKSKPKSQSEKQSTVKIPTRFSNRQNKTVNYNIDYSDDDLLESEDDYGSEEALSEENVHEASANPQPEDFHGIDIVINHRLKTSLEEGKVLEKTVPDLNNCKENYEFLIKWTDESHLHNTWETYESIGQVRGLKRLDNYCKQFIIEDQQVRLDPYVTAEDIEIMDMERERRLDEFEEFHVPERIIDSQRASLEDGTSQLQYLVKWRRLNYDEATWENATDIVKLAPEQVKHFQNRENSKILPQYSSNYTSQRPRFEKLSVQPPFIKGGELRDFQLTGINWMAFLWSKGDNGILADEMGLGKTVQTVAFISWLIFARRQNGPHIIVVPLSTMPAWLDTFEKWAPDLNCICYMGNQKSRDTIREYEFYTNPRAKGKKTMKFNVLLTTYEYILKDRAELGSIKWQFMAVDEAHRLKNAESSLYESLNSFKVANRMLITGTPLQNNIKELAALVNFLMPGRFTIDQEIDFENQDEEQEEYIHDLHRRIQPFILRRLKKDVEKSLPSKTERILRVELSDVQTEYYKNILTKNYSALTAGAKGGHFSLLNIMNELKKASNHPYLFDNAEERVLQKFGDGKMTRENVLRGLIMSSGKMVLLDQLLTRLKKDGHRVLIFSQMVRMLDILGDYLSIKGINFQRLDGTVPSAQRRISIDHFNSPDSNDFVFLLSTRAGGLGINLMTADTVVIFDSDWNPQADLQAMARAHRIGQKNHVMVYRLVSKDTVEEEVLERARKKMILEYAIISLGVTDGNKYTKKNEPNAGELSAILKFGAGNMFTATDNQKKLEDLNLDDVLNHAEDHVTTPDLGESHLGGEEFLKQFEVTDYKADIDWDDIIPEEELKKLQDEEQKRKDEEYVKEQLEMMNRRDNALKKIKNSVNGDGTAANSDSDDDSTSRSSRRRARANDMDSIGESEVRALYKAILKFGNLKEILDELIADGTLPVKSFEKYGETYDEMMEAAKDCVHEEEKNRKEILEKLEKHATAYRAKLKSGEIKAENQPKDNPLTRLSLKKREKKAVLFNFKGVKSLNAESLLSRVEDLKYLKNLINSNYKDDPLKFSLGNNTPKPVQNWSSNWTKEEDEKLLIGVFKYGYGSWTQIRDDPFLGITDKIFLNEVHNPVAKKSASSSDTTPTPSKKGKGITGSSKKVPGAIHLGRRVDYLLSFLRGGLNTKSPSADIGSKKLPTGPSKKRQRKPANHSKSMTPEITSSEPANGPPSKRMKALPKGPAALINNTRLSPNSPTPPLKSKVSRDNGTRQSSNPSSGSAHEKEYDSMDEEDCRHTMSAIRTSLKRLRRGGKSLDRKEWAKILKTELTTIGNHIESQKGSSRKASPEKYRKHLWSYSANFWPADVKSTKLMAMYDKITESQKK
Chain of Sialic acid-binding Ig-like lectin 9 (Homo sapiens) (Q9Y336 whole entry): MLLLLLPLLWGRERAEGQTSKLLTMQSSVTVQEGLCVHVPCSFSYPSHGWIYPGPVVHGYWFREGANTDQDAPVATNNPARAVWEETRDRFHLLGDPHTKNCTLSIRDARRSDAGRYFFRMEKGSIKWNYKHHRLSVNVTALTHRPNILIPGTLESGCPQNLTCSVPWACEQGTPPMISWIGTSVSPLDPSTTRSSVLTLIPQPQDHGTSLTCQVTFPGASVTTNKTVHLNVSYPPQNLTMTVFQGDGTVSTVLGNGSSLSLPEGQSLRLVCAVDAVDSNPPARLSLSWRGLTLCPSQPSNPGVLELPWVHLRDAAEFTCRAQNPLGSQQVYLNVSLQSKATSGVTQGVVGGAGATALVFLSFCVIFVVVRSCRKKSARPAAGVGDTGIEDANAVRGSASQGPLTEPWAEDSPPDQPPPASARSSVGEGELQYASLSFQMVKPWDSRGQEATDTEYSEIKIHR

For the compound `Cc1cnn(CCNCc2nc(-c3ccccc3Cl)no2)c1`, the Percent Effect was -4.16% in assay [1]; 10.5% in assay [2]; 0.118% in [3]; -5.56% in assay [4]; 9.77% in the assay on Trypanosoma cruzi; -4.98% in assay [5]. Moreover, the Percent Effect in [6] was 16.5%; in the assay filed under Homo sapiens, 12.2%; in [7], 5.39%; in assay [8] it was 17.1%; in assay [9], -13.7%.

For the compound `Cc1ncsc1C(=O)NCCSCCCO`, the Percent Effect is 1.26% in assay [1]; 16.2% in assay [2]; -5.95% in [3]; -2.14% in [4]; 1.02% in the assay on Trypanosoma cruzi; -1.29% in assay [5]. Besides, the Percent Effect is 15.4% in [6]; -0.639% in the assay filed under Homo sapiens; 4.95% in assay [7]; 15.8% in assay [8]; -4.16% in assay [9].

For the compound `Cn1c(C2CC2)nc2c1CCN(CCOc1ccc(C#N)cc1)C2`, the Percent Effect in assay [1] was -3.25%; in assay [2] it was -15.6%; in assay [3], 4.37%; in assay [4], 6.69%; in the assay with Trypanosoma cruzi, 2.43%; in [5], -1.07%. The Percent Effect in assay [6] is 4.22%; in the assay listed under Homo sapiens it was -24.9%; in assay [7], 6.8%; in [8], 2.44%; in assay [9], -8.18%.

As to `CC1c2ncc(COc3cccnc3)n2CCN1C(=O)C1=CCCC1` (stereo not given), the Percent Effect in assay [1] is -4.3%; in assay [2], 12%; in [3] it was -0.286%; in [4], 5.22%; in the assay with Trypanosoma cruzi, -2.75%; in assay [5], -1.58%. The Percent Effect is 9.43% in assay [6]; 16.6% in the assay filed under Homo sapiens; 7.41% in assay [7]; 10.3% in [8]; -7.55% in assay [9].

For the compound `CCN(C1CCS(=O)(=O)C1)S(=O)(=O)c1cccc2cc(C)cnc12` (stereo not given), the Percent Effect in [1] is -4.6%; in [2], 21.1%; in [3] it was 5.96%; in [4], -4.93%; in the assay on Trypanosoma cruzi, -4.01%; in [5], 3.96%. For the same compound, the Percent Effect was 4.99% in [6]; 14.3% in the assay filed under Homo sapiens; 6.4% in [7]; 18.5% in assay [8]; -6.57% in [9].

In the case of `CCc1nc(C)c([C@H]2CN(C)C[C@@H]2C(=O)Nc2ccc(OC)cc2)[nH]1`, the Percent Effect in assay [1] is -5.53%; in assay [2], 5.41%; in assay [3] it was -1.46%; in assay [4], 2.65%; in the assay with Trypanosoma cruzi, 1.16%; in assay [5], -2.86%. In addition, the Percent Effect is 8.28% in assay [6]; 1.5% in the assay filed under Homo sapiens; 8.99% in [7]; 12.2% in [8]; -4.67% in assay [9].

Take `Cc1nc(CNC(=O)NCC(O)c2ccc(F)c(F)c2)cs1` (stereo not given): the Percent Effect in assay [1] was -1.38%; in assay [2] it was 10.8%; in assay [3] it was 1.17%; in [4], -3.81%; in the assay with Trypanosoma cruzi, 3.25%; in assay [5], -3.51%. The Percent Effect is 16.3% in [6]; 23.3% in the assay listed under Homo sapiens; 7.92% in assay [7]; 18.3% in assay [8]; -5.03% in assay [9].

In the case of `CCN(C(=O)COC)C(c1cccnc1)c1ccc2c(c1)CCO2` (stereo not given), the Percent Effect is 2.93% in assay [1]; 2.74% in assay [2]; 0.259% in [3]; 5.98% in assay [4]; -8.13% with Trypanosoma cruzi; -1.2% in assay [5]. Moreover, the Percent Effect in assay [6] was 19.8%; in the assay listed under Homo sapiens, 5.88%; in assay [7], 9.38%; in assay [8] it was 11.1%; in assay [9], -1.24%.

In the case of `CCN1CC(C(=O)N2CCC(Oc3ccccc3C)CC2)CC1=O` (stereo not given), the Percent Effect in [1] is -1.72%; in assay [2] it was 2.74%; in assay [3], 2.75%; in [4], 3.46%; with Trypanosoma cruzi it was -7.94%; in assay [5], 2%. Moreover, the Percent Effect was 8.65% in assay [6]; 7.65% in the assay filed under Homo sapiens; 3.12% in assay [7]; 21% in [8]; -0.203% in assay [9].

Regarding `COCCN(C)C[C@@H]1CN(C(=O)c2cccc(C(F)(F)F)c2)C[C@@H]1CO`, the Percent Effect in assay [1] was -0.782%; in assay [2], 2.7%; in [3], 1.75%; in assay [4], 21.1%; with Trypanosoma cruzi, 5.79%; in [5], 10%. In addition, the Percent Effect in assay [6] was 13.4%; in the assay filed under Homo sapiens, -3.37%; in assay [7], 2.65%; in assay [8], 14.6%; in assay [9], -4.78%.
